Measured values reported in publication PMC4336329 (PLoS ONE, 2015).
The campaign covered roughly 310,000 compounds. About 14,000 (4.5%) showed an effect of 50% or more. Effects have a minus sign here. The list comes from a sample in which strong results are over-represented; it also holds similar structures and randomly drawn compounds.

molecular target: human ether-à-go-go-related gene (hERG) potassium channel (human, UniProt Q12809); assay: primary screen, population patch clamp on CHO cells stably expressing hERG; higher = less effect of the substance
Sequence (Q12809 whole entry, looked up): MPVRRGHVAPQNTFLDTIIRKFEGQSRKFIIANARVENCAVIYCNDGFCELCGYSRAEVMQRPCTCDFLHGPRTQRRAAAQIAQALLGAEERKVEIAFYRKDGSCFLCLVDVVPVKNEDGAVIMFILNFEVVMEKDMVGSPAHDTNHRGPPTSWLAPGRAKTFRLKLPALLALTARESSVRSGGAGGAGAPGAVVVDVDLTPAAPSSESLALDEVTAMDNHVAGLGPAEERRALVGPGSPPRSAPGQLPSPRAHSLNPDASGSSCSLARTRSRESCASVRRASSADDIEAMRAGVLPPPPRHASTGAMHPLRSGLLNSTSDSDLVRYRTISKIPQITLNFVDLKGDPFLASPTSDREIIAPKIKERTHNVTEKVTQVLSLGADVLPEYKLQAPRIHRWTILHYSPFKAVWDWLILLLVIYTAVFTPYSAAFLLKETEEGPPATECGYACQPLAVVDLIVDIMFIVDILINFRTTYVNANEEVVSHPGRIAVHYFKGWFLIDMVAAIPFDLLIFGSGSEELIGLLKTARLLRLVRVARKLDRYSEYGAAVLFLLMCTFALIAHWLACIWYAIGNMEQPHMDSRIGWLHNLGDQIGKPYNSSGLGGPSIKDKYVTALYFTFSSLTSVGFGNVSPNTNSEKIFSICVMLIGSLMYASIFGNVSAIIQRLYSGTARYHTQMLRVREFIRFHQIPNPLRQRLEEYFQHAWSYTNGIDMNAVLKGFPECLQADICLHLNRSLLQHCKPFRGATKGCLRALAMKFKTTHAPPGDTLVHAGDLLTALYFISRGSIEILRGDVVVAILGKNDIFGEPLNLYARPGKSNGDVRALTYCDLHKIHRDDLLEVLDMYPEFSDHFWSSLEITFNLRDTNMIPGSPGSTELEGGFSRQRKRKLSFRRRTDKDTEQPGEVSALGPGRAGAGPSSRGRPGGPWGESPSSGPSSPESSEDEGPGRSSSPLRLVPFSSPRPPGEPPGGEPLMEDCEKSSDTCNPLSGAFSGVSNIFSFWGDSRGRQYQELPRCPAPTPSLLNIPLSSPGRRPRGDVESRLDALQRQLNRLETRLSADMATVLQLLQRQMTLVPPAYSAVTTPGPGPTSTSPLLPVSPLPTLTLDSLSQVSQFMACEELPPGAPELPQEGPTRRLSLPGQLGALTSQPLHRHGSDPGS
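Also: peak tail current of the secondary pulse compared with the same well before compound.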

Point of comparison: `Cc1ccccc1C(=O)N1CCN(CCNC(=O)C(=O)Nc2ccc(Br)cc2)CC1`, “hERG current change (%, negative = inhibition) at 10uM” value -68.8%. Against it:
- O=C(CN1CCN(C(=O)c2ccco2)CC1)Nc1ccc(Br)cc1 — higher, 5.38%
- O=C(CN1CCOCC1)Nc1ccc(NC(=O)c2ccccc2F)cc1 — higher, 10.7%
- O=C(NCCN1CCN(C(=O)c2cccs2)CC1)c1cccs1 — higher, -35.8%
- CCC(=O)Nc1ccc(N2CCN(C(=O)c3cccs3)CC2)cc1 — higher, -7.15%
- COc1ccccc1C(=O)N1CCN(CCNC(=O)C(=O)Nc2ccc(Br)c(C)c2)CC1 — higher, -48.8%
- Cc1cc(NC(=O)C(=O)NCCN2CCN(S(C)(=O)=O)CC2)ccc1Br — higher, -21.3%
- Cl.O=C(CN1CCN(C(=O)c2cccs2)CC1)NC1CCCCC1 — higher, -1.7%
- O=C(CN1CCN(C(=O)c2ccccc2F)CC1)Nc1ccc(Br)cc1 — higher, -64.6%
- O=C(NCCN1CCN(C(=O)c2cccs2)CC1)C(=O)Nc1ccc(Br)cc1 — lower, -73.7%
- Cc1cc(NC(=O)C(=O)NCCN2CCN(C(=O)c3cccs3)CC2)ccc1Br — higher, -63.7%
- Cc1onc(-c2ccccc2)c1-c1nnc(CN2CCN(S(=O)(=O)c3ccccc3F)CC2)o1 — higher, -28.4%
- Cc1c(/C=N\NC(=O)C2(C)CC2(Cl)Cl)cnn1C (centres unmarked) — higher, 5.55%
- COc1ccc(CC(=O)NC(=S)Nc2ccc(S(N)(=O)=O)cc2)cc1 — higher, -17.6%
- COc1ccc(/C=N/NC(=O)c2cccc(Br)c2)cc1CSc1ccccn1 — higher, 2.67%
- CCCNC(=O)c1cccc(Cn2nc(C)c(Br)c2C)c1 — higher, -6.12%
- CSc1cc(C)n(-c2ccc(Cl)cc2)c(=S)c1C(C)=O — higher, -33.9%
- Cn1c(SCC(=O)NNC(=O)c2ccccc2O)nnc1-c1ccccc1 — higher, 18%
- CCN(CC)S(=O)(=O)c1ccc(N(C)Cc2cccnc2)nc1 — higher, -15.2%
- CC(C)[NH+]1CCC2(CC1)C(C#N)=C(N)NC([S-])=C2C#N — higher, -4.59%
- COc1ccc(CN(CC(=O)NC2CCCC2)C(=O)c2ccc(-c3ccccc3)[nH]2)cc1 — higher, -19.9%
- CCCCN1C(=S)NC[C@@H]1Cc1ccccc1 — higher, -11.8%
- Cc1ccnc(NCn2nnc3ccccc32)c1 — higher, 7.69%
- Cc1ccc(NC(=O)C(=O)NCCN2CCN(C(=S)Nc3ccccc3)CC2)cc1 — higher, -19.1%
- Cc1ccc(NC(=O)C(=O)NCCN2CCN(C(=O)C(c3ccccc3)c3ccccc3)CC2)cc1 — higher, -9.93%
- CC1CC(C)CN(CC(O)COCc2ccccc2F)C1.Cl (centres unmarked) — higher, -23.4%
- COc1ccc(CCNC(=S)Nc2cccc(C)c2)cc1 — higher, -8.64%
- CCC1(c2ccc(F)cc2)NC(=O)N(CC(=O)N2CC(=O)Nc3ccccc32)C1=O (centres unmarked) — higher, -5.52%
- CCC1(c2ccc(F)cc2)NC(=O)N(CC(=O)N2c3ccccc3CC2C)C1=O (centres unmarked) — higher, -12.9%
- CCC1(c2ccc(F)cc2)NC(=O)N(CC(=O)N2c3ccccc3NC(=O)CC2C)C1=O (centres unmarked) — higher, -58.4%
- Cc1c(C(c2ccc(O)cc2)c2c(C)n(C)n(-c3ccccc3)c2=O)c(=O)n(-c2ccccc2)n1C — higher, -7.93%
- COc1ccccc1/C=C1\SC(=S)N(CCC(=O)N2CCCCC2CCO)C1=O (centres unmarked) — higher, 16.7%
- CNc1ccccc1C(C)(C)c1cc(C)[nH]n1 — higher, 22.6%
- Cc1cc(=O)[nH]c(SCC(=O)Nc2ccc3c(c2)CCC3)c1C#N — higher, -6.4%
- O=C(Nc1ccc(N2CCN(C(=O)C3CC3)CC2)cc1)c1cccs1 — higher, 2.17%
- CC(=O)c1ccc(S(=O)(=O)N2CCCC(N(C)CCc3ccccc3)C2)cc1 (centres unmarked) — lower, -81.2%
- CN(CCc1ccccn1)C1CCCN(S(=O)(=O)c2ccccc2Cl)C1 (centres unmarked) — higher, -46.5%
- CC(=O)c1ccc(S(=O)(=O)N2CCCC(N(C)CCc3ccccn3)C2)cc1 (centres unmarked) — higher, -65.3%
- Cc1cc(S(=O)(=O)N2CCCC(N(C)CCc3ccccn3)C2)c(C)s1 (centres unmarked) — higher, -46.6%
- CN(CCc1ccccn1)C1CCCN(S(=O)(=O)c2ccc(F)c(Cl)c2)C1 (centres unmarked) — higher, -48%
- CN(CCc1ccccc1)C1CCCN(S(=O)(=O)N(C)C)C1 (centres unmarked) — higher, -15.7%
- CN(CCc1ccccc1)C1CCCN(S(=O)(=O)CC(F)(F)F)C1 (centres unmarked) — higher, -3.61%
- Cc1cc(S(=O)(=O)N2CCCC(N(C)CCc3ccccn3)C2)c(C)cc1Cl (centres unmarked) — lower, -71.6%
- COC(=O)c1sccc1S(=O)(=O)N1CCCC(N(C)CCc2ccccn2)C1 (centres unmarked) — higher, -22.7%
